Screening results as filed in PubChem.
Compounds with a hit are over-represented: about 0.51% of the library has one in this group of screens.
phage Ecoli inh – E. coli growth loss with phage present. 0.26% of 360,000 active. AID 651602. growth absorbance. inhibition, % at 11.9 µM; in the data active means inhibition above about 11%
Tat export inh – inhibitors of E. coli Tat protein transport | 0.036% of 340,000 active | inhibition, % at 10 µM | AID 488895 | E. coli MC4100 TorA-mCherry Tat export, fluorescence;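 active means mean replicate inhibition at least 50% and at least half of replicates individually reaching 50%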;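 further: exported cargo escapes ClpAP degradation while cytoplasmic cargo is degraded and loses fluorescence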
AddAB inh – less growth of phage-infected E. coli with AddAB | E. coli expressing H. pylori AddAB, absorbance growth | inhibition, % at 11.9 µM | 0.29% of 330,000 active | AID 435030; in the data active means inhibition above about 12%
E coli growth-1 – blocks Escherichia coli growth. OD600, 23 h; active compounds read low. OD600 absorbance (test concentration not listed). 0.21% of 330,000 active;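 active means OD600 absorbance below the run mean of sample wells minus 3.6 SD, in any replicate, cut at about 0.56 in these data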
E coli growth-2 – counter-screen for AddAB inhibitors: E. coli growth inhibition. E. coli V3065 growth, OD600 absorbance, 18 h. inhibition, % at 11.9 µM. AID 449728. 0.27% of 330,000 active;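 active means inhibition above the campaign's mean inhibition across all tested compounds plus 3 SD, cut at about 9.9% in these data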;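 further: uninfected addAB+ strain grown without phage in ampicillin broth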
Hits are given with their value; i = inactive; nt = no result shown.

SMILES	phage Ecoli inh	Tat export inh	AddAB inh	E coli growth-1	E coli growth-2
CCCCCCCCCCCCCCCC[N+](C)(C)CC	i	i	i	0.061	i
Cc1ccc(NC(=S)NC(CO)C(O)c2ccc([N+](=O)[O-])cc2)cc1 (centres undefined)	i	i	i	i	i
COc1ccccc1NC(=O)C(=O)NN=C(C)CC(=O)Nc1ccccn1	nt	nt	nt	i	nt
COc1ccc(C2CC(=O)C=C(c3ccc(O)cc3)C2)cc1OC (centres undefined)	nt	nt	nt	i	nt
Cc1ccc(/C=C/C(=O)Nc2ccc(S(N)(=O)=O)cc2)o1	i	i	i	i	i
Cc1ccn2c(Nc3ccc4c(c3)OCO4)c(-c3ccccn3)nc2c1	i	i	i	0.427	i
Cc1ccc2[nH]c3c(NCc4ccccc4)ncnc3c2c1	i	nt	nt	0.46	nt
CC(=O)Nc1cccc(C(=O)/C=C/c2ccc[nH]2)c1	i	i	i	i	10.7
O=C(C[n+]1ccccc1)NN=Cc1ccc(F)cc1	nt	nt	nt	i	nt
Oc1cc(Cl)cc(Cl)c1Cl	i	i	i	0.27	i
Cc1cccc(NC(=O)c2ccc([N+](=O)[O-])o2)c1C	i	i	i	i	i
Cc1nc(N)c(Cc2ccc(Cl)cc2Cl)c(N)n1	i	i	i	0.481	i
CCC=C(NC(C)=O)c1ccccc1	nt	nt	nt	i	nt
O=C(Oc1ccc(Cl)c2cccnc12)c1cccc([N+](=O)[O-])c1	i	i	i	0.51	i
CCSc1nnc(NC(=O)c2ccccn2)s1	i	i	i	i	11
Cc1cccc(N2C(=O)CSC2=NNC(=O)c2ccc(Br)cc2)c1C	nt	nt	nt	i	nt
O=C(Nc1ccc(Cl)cc1)Nc1ccc2c(c1)N1CCN=C1S2	i	i	i	0.5	i
Cc1ccc(-c2ccc(C=NNC(=O)CN3CCOCC3)o2)cc1[N+](=O)[O-]	nt	nt	nt	i	nt
CC(=O)N1N=C(c2cccc(NS(C)(=O)=O)c2)CC1c1cccs1 (centres undefined)	i	i	i	i	i
CC(=O)OCC1=C(C(=O)O)N2C(=O)C(NC(=O)c3ccc(F)cc3)C2SC1 (centres undefined)	i	i	i	i	i
O=C(NNC(=O)c1cc(F)c(F)cc1Cl)c1ccc(NS(=O)(=O)c2cccs2)cc1	i	i	i	i	i
COc1ccc(C=NNc2cc(C)nc3ccccc23)cc1	nt	nt	nt	0.49	nt
O=C(NN=Cc1oc(O)c2ccccc12)c1ccccc1O	nt	nt	nt	i	nt
CCOc1ccc(N(CC(=O)Nc2ccc(C)cc2)S(=O)(=O)c2c(C)noc2C)cc1	18.0	i	i	i	i
COC(=O)[C@@]12CCCCN1C(c1ccc(SC3CCCCC3)c(OC)c1)C1C(=O)N(C)C(=O)C12 (some centres undefined)	nt	nt	nt	i	nt
SMILES	phage Ecoli inh	Tat export inh	AddAB inh	E coli growth-1	E coli growth-2
O=C(NNc1ccc(O)cc1)c1ccc(Br)cc1	i	i	i	0.436	i
C[n+]1c2n(c3ccccc31)N=C(c1ccccc1)CS2	i	i	i	i	i
Cc1noc(NS(=O)(=O)c2ccc(N/C=C/C(=O)c3ccc(F)cc3)cc2)c1C	i	i	i	i	i
CC1CN(C(C)CO)C(=O)c2cccc(NC(=O)CCCCCC(=O)Nc3ccccc3N)c2OC1CN(C)Cc1ccncc1 (centres undefined)	nt	nt	nt	i	nt
O=C(NN=Cc1ccc(-c2ccccc2C(=O)O)o1)c1cccs1	nt	nt	nt	i	nt
O=C(Nc1ccccc1C(=O)NC1CC1)c1ccc([N+](=O)[O-])o1	15.7	i	nt	i	nt
CCOC(=O)Cc1csc(NC(=O)C2CCCN(S(=O)(=O)c3cnc[nH]3)C2)n1 (centres undefined)	i	i	24	i	14
Fc1ccc(Nc2nc(NCc3ccco3)c3ccccc3n2)cc1	i	i	i	0.36	i
NC(=O)c1cccc2c1-c1ccccc1C2=NNC(N)=S	nt	nt	nt	i	nt
CC(=O)Nc1ccc(C(=O)OCC(=O)c2ccc(F)cc2)cc1	i	i	i	i	i
CN(C)S(=O)(=O)c1cccc(NC(=S)N/N=C/c2ccc(O)c(O)c2O)c1	11	i	nt	nt	nt
